From PubChem BioAssay (Tox21)
Records with an inconclusive call do not appear. Entries that show only a call come without a potency. Active and inactive are the calls of the source. Calls follow the shape of the dose curve; as a rule, active = well fitted cell-killing curve with a large enough effect in the repeat runs; inconclusive = weak or mixed curves, or effect the other way; inactive = flat fitted curve, though single readings scatter.

test: qHTS RealTime-Glo MT Cell Viability Assay in HepG2 cells - 0 hour (AID 1224889); conditions: RealTime-Glo luminescence; series mostly up to 76.8 µM; also: nearly all actives have a fitted effect of over 50% in size
From the text: U.S. Tox21 Program National Center for Advancing Translational Sciences [NCATS] NIH Chemical Genomics Center [NCGC] U.S. Environmental Protection Agency [EPA] National Institutes of Environmental Health Sciences [NIEHS] National Toxicology Program [NTP] U.S. Food and Drug Administration [FDA] Tox21 Assay Overview: Measure of cell viability is critical in the cell-base assay. Analysis of cell viability is necessary for the characterization of cell responses to cytotoxic drugs and environmental stress. A RealTime-Glo MT Cell Viability Assay to monitor cell viability in real time of continues cell culture during 40 hours of compound treatment was used to screen Tox21 10K library compounds in HepG2 cells. The RealTime-Glo MT Cell Viability Assay is a nonlytic, homogeneous, bioluminescent method to measure cell viability in real time using a simple, plate-based method. The assay involves adding NanoLuc luciferase and a cell-permeant prosubstrate to cells in culture. Viable cells reduce the proprietary prosubstrate to generate a substrate for NanoLuc luciferase. This substrate diffuses from cells into the surrounding culture medium, where it is rapidly used by the NanoLuc Enzyme to produce a luminescent signal. The signal correlates with the number of viable cells, making the assay well suited for cytotoxicity studies.
Tox21 Assay Protocol Summary: The mixture of HepG2 cell suspension and reagents were dispensed at 600cells/6 ul/well in 1536-well tissue culture treated black solid bottom plates using a Multidrop dispenser. After the assay plates were incubated at a 37 C/5% CO2 incubator for 5 hours, 23 nL of compounds dissolved in DMSO, positive and negative controls was transferred to the assay plate by a pintool work station. The plates were incubated at 37 C for 40 hours. The luminescence intensity were measured at 0h, 8h, 16h, 24h, 32h and 40h time points using ViewLux plate reader during compound treatment.

Compound | Potency
CNC | inactive
CN(C)[C@@H]1C(=O)C(C(N)=O)=C(O)[C@@]2(O)C(=O)C3=C(O)c4c(O)cccc4[C@@](C)(O)[C@H]3[C@H](O)[C@@H]12 | inactive
CCCCCCCCn1cc[n+](C)c1 | inactive
CCCC[N+]1(C)CCCC1 | inactive
OCCOc1ccccc1 | inactive
Nc1ccc(Cl)cc1 | inactive
O=c1nc(O)n(Cl)c(=O)n1Cl | inactive
O=C(O)c1nc(Cl)ccc1Cl | inactive
C[N+](C)(C)Cc1ccccc1 | inactive
Nc1ccc(-c2ccc(N)c(Cl)c2)cc1Cl | inactive
CCn1cc[n+](C)c1C | inactive
O=P1(N(CCCl)CCCl)NCCCO1 (stereo not given) | inactive
CCCC[n+]1ccc(C)cc1 | inactive
CCCCCCCCCCCCn1cc[n+](C)c1 | inactive
C1CCC(NC2CCCCC2)CC1 | inactive
Oc1ccccc1-c1ccccc1 | inactive
O=[N+]([O-])c1ccccc1O | inactive
CCOP(=S)(OCC)Oc1ccc2c(C)c(Cl)c(=O)oc2c1 | inactive
C=CCOC(Cn1ccnc1)c1ccc(Cl)cc1Cl (stereo not given) | inactive
CC[n+]1ccccc1 | inactive

Compound | Potency
O=S(=O)(O)O | inactive
CCCCCCCCCCCCCCCCn1cc[n+](C)c1 | inactive
COP(=O)(OC)C(O)C(Cl)(Cl)Cl (stereo not given) | inactive
O=[N+]([O-])O | inactive
CC[N+]1(C)CCCC1 | inactive
CCC[N+]1(C)CCCCC1 | inactive
CC[N+](CC)(CC)CC | inactive
Cc1cc(-c2ccc(N)c(C)c2)ccc1N | inactive
CCCn1cc[n+](C)c1 | inactive
Cc1cc(Cl)ccc1OCC(=O)O | inactive
CCCC[n+]1ccccc1C | inactive
CCNc1nc(Cl)nc(NCC)n1 | inactive
CCC(=O)C(CC(C)N(C)C)(c1ccccc1)c1ccccc1 (stereo not given) | inactive
O=C(O)CC(O)(CC(=O)O)C(=O)O | inactive
Nc1ccccc1 | inactive
CC(=O)[O][Hg][c]1ccccc1 | inactive
CCC[N+]1(C)CCCC1 | inactive
N#CS | inactive
O=C(O)C(Cl)(Cl)Cl | inactive
CCCCCCCCCCCCCC[P+](CCCCCC)(CCCCCC)CCCCCC | inactive
